Measured values: the supplement of paper PMC10849652
Targets with a hit are over-represented here; the source holds about 7,900 in all. About 0.6% of all pairs of compound and target were hits.

Columns and labels:
Test in all cases: log2 fold change, soluble protein after heating vs DMSO (PISA); higher = thermal stabilisation; K562 cells, 10 uM, 30 min; active = over 0.2 and 3.5 SD of the protein, either way, in both replicates (recomputed)
[1] = compound: COC1=CC=C(C=C1)CN2C=CC3=C2C=C(C=C3)C(=O)NO
Procedure, shortened: (§1)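 Values are thermal stability changes relative to control samples and are taken from duplicates. They are stated as log2 fold changes. Before quantification by TMTpro 16plex LC-MS/MS with equalised channel sums, K562 cells at 2×10^6 cells/mL were treated with 10 μM compound for 30 min, heated in aliquots for 3 min across 48°C-58°C, pooled, extracted in PBS with 0.5% NP-40 at 4°C, and centrifuged at 21,000xg for 90 min to give the soluble supernatant.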

filanesib = compound: CON(C)C(=O)N1N=C(c2cc(F)ccc2F)S[C@@]1(CCCN)c1ccccc1 [filanesib]
Procedure, shortened: as §1

zotarolimus = compound: CO[C@H]1C[C@@H]2CC[C@@H](C)[C@@](O)(O2)C(=O)C(=O)N2CCCC[C@H]2C(=O)O[C@H]([C@H](C)C[C@@H]2CC[C@H](n3cnnn3)[C@H](OC)C2)CC(=O)[C@H](C)/C=C(\C)[C@@H](O)[C@@H](OC)C(=O)[C@H](C)C[C@H](C)/C=C/C=C/C=C/1C [zotarolimus]
Procedure, shortened: as §1

idasanutlin = compound: COc1cc(C(=O)O)ccc1NC(=O)[C@@H]1N[C@@H](CC(C)(C)C)[C@](C#N)(c2ccc(Cl)cc2F)[C@H]1c1cccc(Cl)c1F [idasanutlin]
Procedure, shortened: as §1

alisertib = compound: COc1cc(Nc2ncc3c(n2)-c2ccc(Cl)cc2C(c2c(F)cccc2OC)=NC3)ccc1C(=O)O [alisertib]
Procedure, shortened: as §1

[2] = compound: COc1cc2nc(-c3cc(F)ccc3O)nc(N[C@@H]3CNC[C@H]3C(C)(C)O)c2cc1OC
Procedure, shortened: as §1

gefitinib = compound: COc1cc2ncnc(Nc3ccc(F)c(Cl)c3)c2cc1OCCCN1CCOCC1 [gefitinib]
Procedure, shortened: as §1

[3] = compound: COc1cccc2cc(-c3nc([C@H]4CC[C@H](C(=O)O)CC4)n4ncnc(N)c34)[nH]c12
Procedure, shortened: as §1

lapatinib = compound: CS(=O)(=O)CCNCc1ccc(-c2ccc3ncnc(Nc4ccc(OCc5cccc(F)c5)c(Cl)c4)c3c2)o1 [lapatinib]
Procedure, shortened: as §1

pictilisib = compound: CS(=O)(=O)N1CCN(Cc2cc3nc(-c4cccc5[nH]ncc45)nc(N4CCOCC4)c3s2)CC1 [pictilisib]
Procedure, shortened: as §1

[4] = compound: CS(=O)(=O)c1ccc(-c2cnc(N)c(C(=O)Nc3ccccc3)n2)cc1
Procedure, shortened: as §1

crizotinib = compound: C[C@@H](Oc1cc(-c2cnn(C3CCNCC3)c2)cnc1N)c1c(Cl)ccc(F)c1Cl [crizotinib]
Procedure, shortened: as §1

[5] = compound: C[C@@H]1COCCN1C2=NC(=NC(=C2)C3(CC3)S(=O)(=O)C)C4=C5C=CNC5=CC=C4
Procedure, shortened: as §1

[6] = compound: C[C@H](C1=CC=C(C=C1)C(=O)NC2=C3C=CNC3=NC=C2)N
Procedure, shortened: as §1

duvelisib = compound: C[C@H](Nc1ncnc2nc[nH]c12)c1cc2cccc(Cl)c2c(=O)n1-c1ccccc1 [duvelisib]
Procedure, shortened: as §1

gandotinib = compound: Cc1cc(Nc2cc(CN3CCOCC3)c3nc(C)c(Cc4ccc(Cl)cc4F)n3n2)n[nH]1 [gandotinib]
Procedure, shortened: as §1

tozasertib = compound: Cc1cc(Nc2cc(N3CCN(C)CC3)nc(Sc3ccc(NC(=O)C4CC4)cc3)n2)n[nH]1 [tozasertib]
Procedure, shortened: as §1

[7] = compound: Cc1cc(SCc2sc(-c3ccc(C(F)(F)F)cc3)nc2C)ccc1OCC(=O)O
Procedure, shortened: as §1

doramapimod = compound: Cc1ccc(-n2nc(C(C)(C)C)cc2NC(=O)Nc2ccc(OCCN3CCOCC3)c3ccccc23)cc1 [doramapimod]
Procedure, shortened: as §1

ispinesib = compound: Cc1ccc(C(=O)N(CCCN)[C@@H](c2nc3cc(Cl)ccc3c(=O)n2Cc2ccccc2)C(C)C)cc1 [ispinesib]
Procedure, shortened: as §1

Measured: log2 fold change

RETREG3 (UniProt Q86VR2)
UniProt Q86VR2, sequence (Q86VR2 whole entry, looked up): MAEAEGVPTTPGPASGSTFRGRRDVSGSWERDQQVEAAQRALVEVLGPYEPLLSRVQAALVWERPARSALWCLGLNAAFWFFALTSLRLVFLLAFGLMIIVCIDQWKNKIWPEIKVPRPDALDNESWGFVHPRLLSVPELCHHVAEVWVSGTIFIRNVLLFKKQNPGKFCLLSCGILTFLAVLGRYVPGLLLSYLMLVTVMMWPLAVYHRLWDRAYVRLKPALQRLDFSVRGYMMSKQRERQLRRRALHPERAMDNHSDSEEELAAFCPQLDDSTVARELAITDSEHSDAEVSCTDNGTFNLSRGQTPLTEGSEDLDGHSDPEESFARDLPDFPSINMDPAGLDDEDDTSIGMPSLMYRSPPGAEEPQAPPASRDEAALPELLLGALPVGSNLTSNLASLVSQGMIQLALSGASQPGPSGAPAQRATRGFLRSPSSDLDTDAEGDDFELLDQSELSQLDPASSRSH
inactive: [1] -0.038 | filanesib -0.136 | zotarolimus -0.053 | idasanutlin -0.008 | alisertib 0.029 | [2] -0.141 | gefitinib 0.035 | [3] 0.106 | lapatinib 0.037 | pictilisib 0.102 | [4] 0.016 | crizotinib -0.076 | [5] 0.081 | [6] 0.024 | duvelisib 0.005 | gandotinib 0.007 | tozasertib 0.006 | [7] 0.033 | doramapimod -0.052
active: ispinesib -0.459

RIC8A isoform 3 (UniProt Q9NPQ8)
UniProt Q9NPQ8, sequence (Q9NPQ8 whole entry, looked up): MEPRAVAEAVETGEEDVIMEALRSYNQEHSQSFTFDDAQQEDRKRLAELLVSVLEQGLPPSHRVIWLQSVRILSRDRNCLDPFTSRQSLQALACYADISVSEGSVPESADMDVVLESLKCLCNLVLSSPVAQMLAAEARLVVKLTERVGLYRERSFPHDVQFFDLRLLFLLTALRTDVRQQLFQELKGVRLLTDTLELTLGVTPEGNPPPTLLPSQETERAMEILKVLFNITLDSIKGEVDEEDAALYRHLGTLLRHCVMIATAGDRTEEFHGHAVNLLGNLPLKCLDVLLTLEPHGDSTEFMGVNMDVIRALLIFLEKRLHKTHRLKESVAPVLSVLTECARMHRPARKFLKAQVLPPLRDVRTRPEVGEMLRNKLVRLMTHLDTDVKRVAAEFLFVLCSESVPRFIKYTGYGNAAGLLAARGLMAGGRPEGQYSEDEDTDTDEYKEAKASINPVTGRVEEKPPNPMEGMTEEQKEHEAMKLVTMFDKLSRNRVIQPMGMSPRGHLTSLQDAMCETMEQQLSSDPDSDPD
inactive: [1] -0.007 | filanesib -0.046 | zotarolimus -0.058 | idasanutlin -0.032 | alisertib 0.159 | [2] -0.095 | gefitinib 0.043 | [3] 0.009 | lapatinib 0.001 | pictilisib -0.002 | [4] 0.042 | crizotinib -0.085 | [5] -0.036 | [6] 0.094 | duvelisib 0.036 | gandotinib -0.038 | tozasertib 0.177 | [7] 0.193 | doramapimod 0.094 | ispinesib -0.145

SGPL1 (UniProt O95470)
UniProt O95470, sequence (O95470 whole entry, looked up): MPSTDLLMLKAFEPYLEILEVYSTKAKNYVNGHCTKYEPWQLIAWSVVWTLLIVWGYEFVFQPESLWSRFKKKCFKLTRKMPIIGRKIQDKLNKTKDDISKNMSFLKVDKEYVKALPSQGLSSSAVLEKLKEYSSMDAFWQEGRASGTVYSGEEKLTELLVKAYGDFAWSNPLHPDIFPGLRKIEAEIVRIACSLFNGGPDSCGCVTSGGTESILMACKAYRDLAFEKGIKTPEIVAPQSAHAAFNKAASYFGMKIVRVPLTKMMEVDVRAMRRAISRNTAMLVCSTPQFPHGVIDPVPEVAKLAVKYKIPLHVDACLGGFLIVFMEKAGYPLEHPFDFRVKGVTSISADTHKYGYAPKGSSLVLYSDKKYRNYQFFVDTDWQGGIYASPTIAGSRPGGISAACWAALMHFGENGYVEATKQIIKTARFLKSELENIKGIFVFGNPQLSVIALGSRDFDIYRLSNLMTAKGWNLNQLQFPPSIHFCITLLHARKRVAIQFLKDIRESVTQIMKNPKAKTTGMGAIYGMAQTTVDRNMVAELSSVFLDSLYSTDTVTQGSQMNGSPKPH
inactive: [1] -0.064 | filanesib 0.107 | zotarolimus -0.011 | idasanutlin 0.051 | alisertib -0.046 | [2] 0.012 | gefitinib 0.001 | [3] -0.115 | lapatinib 0.04 | pictilisib -0.013 | [4] 0.095 | crizotinib 0.077 | [5] -0.034 | [6] 0.011 | duvelisib 0.019 | gandotinib 0.259 | tozasertib -0.089 | [7] 0.024 | doramapimod 0.084 | ispinesib 0.077

RPS25 (UniProt P62851)
inactive: [1] 0.006 | filanesib 0.145 | zotarolimus -0.015 | idasanutlin 0.061 | alisertib -0.143 | [2] -0.038 | gefitinib -0.022 | [3] -0.198 | lapatinib 0.038 | pictilisib -0.08 | [4] -0.101 | crizotinib -0.041 | [5] -0.286 | [6] 0.239 | duvelisib -0.083 | gandotinib 0.239 | tozasertib 0.028 | [7] 0.032 | doramapimod 0.178 | ispinesib -0.148

RTF2 (UniProt Q9BY42)
UniProt Q9BY42, sequence (Q9BY42 whole entry, looked up): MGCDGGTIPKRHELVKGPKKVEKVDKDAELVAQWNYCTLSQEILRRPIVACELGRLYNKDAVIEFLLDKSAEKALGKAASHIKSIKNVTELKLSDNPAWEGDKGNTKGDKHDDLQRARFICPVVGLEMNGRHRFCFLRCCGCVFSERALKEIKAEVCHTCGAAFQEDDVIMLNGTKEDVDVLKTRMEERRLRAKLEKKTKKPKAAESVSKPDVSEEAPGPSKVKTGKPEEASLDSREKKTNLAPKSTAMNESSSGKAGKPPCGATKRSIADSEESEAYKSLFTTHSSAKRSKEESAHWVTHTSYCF
inactive: [1] -0.021 | filanesib 0.09 | zotarolimus 0.03 | idasanutlin 0.066 | alisertib 0.024 | [2] 0.036 | gefitinib 0.049 | [3] 0 | lapatinib 0.026 | pictilisib -0.027 | [4] -0.005 | crizotinib 0.234 | [5] -0.061 | [6] -0.089 | duvelisib 0.116 | gandotinib 0.104 | tozasertib 0.166 | [7] -0.003 | doramapimod -0.083 | ispinesib 0.151

RPS14 (UniProt P62263)
inactive: [1] 0.034 | filanesib 0.046 | zotarolimus 0.028 | idasanutlin 0.062 | alisertib -0.209 | [2] -0.047 | gefitinib -0.048 | [3] -0.154 | lapatinib 0.132 | pictilisib -0.321 | [4] -0.049 | crizotinib -0.075 | [5] -0.22 | [6] 0.183 | duvelisib -0.131 | gandotinib 0.056 | tozasertib 0.016 | [7] 0.023 | doramapimod 0.071 | ispinesib 0.002

RBIS (UniProt Q8N0T1)
UniProt Q8N0T1, sequence (Q8N0T1 whole entry, looked up): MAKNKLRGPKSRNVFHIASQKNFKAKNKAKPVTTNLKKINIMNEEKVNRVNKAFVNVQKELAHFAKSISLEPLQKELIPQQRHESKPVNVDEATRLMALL
inactive: [1] -0.069 | filanesib 0.077 | zotarolimus -0.075 | idasanutlin 0.061 | alisertib -0.053 | [2] -0.018 | gefitinib -0.056 | [3] -0.012 | lapatinib 0.012 | pictilisib -0.04 | [4] -0.157 | crizotinib -0.097 | [5] -0.086 | [6] 0.069 | duvelisib -0.028 | gandotinib 0.053 | tozasertib -0.014 | [7] -0.045 | doramapimod 0.062 | ispinesib 0.009

SAAL1 (UniProt Q96ER3)
UniProt Q96ER3, sequence (Q96ER3 whole entry, looked up): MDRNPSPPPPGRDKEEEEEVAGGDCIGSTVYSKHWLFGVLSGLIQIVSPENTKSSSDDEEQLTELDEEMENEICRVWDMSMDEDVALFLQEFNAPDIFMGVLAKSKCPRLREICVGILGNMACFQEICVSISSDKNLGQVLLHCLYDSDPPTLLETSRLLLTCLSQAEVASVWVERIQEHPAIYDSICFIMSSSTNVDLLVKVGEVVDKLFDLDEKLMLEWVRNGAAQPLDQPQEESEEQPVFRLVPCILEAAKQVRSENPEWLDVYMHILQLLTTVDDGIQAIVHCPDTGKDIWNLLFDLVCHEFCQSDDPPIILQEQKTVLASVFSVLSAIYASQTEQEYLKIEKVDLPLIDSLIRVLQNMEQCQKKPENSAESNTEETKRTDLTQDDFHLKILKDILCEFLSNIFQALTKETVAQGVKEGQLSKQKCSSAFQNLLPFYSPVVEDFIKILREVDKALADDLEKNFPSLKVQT
inactive: [1] -0.179 | filanesib -0.032 | zotarolimus 0.016 | idasanutlin -0.11 | alisertib -0.067 | [2] 0.214 | gefitinib -0.055 | [3] 0.018 | lapatinib -0.002 | pictilisib -0.018 | [4] 0.013 | crizotinib -0.129 | [5] 0.047 | [6] 0.008 | duvelisib 0.036 | gandotinib 0.022 | tozasertib -0.044 | [7] 0.019 | doramapimod -0.006 | ispinesib -0.049

SDCBP (UniProt O00560)
UniProt O00560, sequence (O00560 whole entry, looked up): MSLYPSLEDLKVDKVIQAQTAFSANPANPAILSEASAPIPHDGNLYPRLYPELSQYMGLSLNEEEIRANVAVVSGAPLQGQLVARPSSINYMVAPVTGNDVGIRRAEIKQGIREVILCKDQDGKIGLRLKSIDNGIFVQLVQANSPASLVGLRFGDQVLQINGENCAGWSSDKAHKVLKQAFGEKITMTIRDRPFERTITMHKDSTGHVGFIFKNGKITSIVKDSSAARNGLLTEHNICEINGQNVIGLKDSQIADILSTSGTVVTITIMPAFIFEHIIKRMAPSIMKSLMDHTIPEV
active: ispinesib -0.361
inactive: [1] -0.022 | filanesib -0.154 | zotarolimus 0.1 | idasanutlin 0.101 | alisertib -0.04 | [2] -0.152 | gefitinib -0.043 | [3] -0.022 | lapatinib 0.005 | pictilisib -0.05 | [4] -0.003 | crizotinib -0.216 | [5] 0.101 | [6] -0.043 | duvelisib -0.008 | gandotinib 0.094 | tozasertib 0.048 | [7] 0.086 | doramapimod -0.006

RNF167 (UniProt Q9H6Y7)
active: ispinesib -0.668
inactive: [1] -0.062 | filanesib -0.032 | zotarolimus -0.033 | idasanutlin 0.018 | alisertib -0.014 | [2] -0.084 | gefitinib -0.013 | [3] 0.016 | lapatinib 0.024 | pictilisib -0.029 | [4] 0.087 | crizotinib -0.133 | [5] -0.097 | [6] 0.082 | duvelisib -0.026 | gandotinib -0.045 | tozasertib 0.027 | [7] 0.018 | doramapimod -0.056

RPS5 (UniProt P46782)
inactive: [1] 0.004 | filanesib 0.089 | zotarolimus 0.011 | idasanutlin 0.094 | alisertib -0.11 | [2] -0.056 | gefitinib -0.052 | [3] -0.126 | lapatinib 0.081 | pictilisib -0.099 | [4] -0.081 | crizotinib 0 | [5] -0.255 | [6] 0.176 | duvelisib -0.081 | gandotinib 0.108 | tozasertib 0.029 | [7] 0.017 | doramapimod 0.069 | ispinesib -0.073

SFXN5 (UniProt Q8TD22)
UniProt Q8TD22, sequence (Q8TD22 whole entry, looked up): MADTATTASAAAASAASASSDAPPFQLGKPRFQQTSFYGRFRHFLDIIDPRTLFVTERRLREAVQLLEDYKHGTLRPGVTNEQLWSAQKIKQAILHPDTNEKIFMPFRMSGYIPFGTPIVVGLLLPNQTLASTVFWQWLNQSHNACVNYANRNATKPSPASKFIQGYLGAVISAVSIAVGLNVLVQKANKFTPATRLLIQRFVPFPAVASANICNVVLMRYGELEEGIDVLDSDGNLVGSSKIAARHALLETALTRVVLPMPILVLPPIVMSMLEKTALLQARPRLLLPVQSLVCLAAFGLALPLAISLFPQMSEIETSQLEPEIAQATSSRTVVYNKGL
inactive: [1] -0.104 | filanesib -0.007 | zotarolimus 0.025 | idasanutlin -0.172 | alisertib 0.027 | [2] -0.019 | gefitinib -0.013 | [3] 0.035 | lapatinib 0.017 | pictilisib 0.061 | [4] 0.144 | crizotinib 0.021 | [5] 0.073 | [6] -0.137 | duvelisib -0.07 | gandotinib -0.026 | tozasertib -0.015 | [7] 0.076 | doramapimod -0.055 | ispinesib 0.049

RPP25L (UniProt Q8N5L8)
UniProt Q8N5L8, sequence (Q8N5L8 whole entry, looked up): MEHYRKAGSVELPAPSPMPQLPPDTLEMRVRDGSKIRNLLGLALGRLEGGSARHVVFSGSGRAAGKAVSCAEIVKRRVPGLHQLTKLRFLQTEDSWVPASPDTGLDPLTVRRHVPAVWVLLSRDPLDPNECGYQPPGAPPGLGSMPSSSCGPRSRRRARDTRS
inactive: [1] 0.107 | filanesib 0.012 | zotarolimus -0.002 | idasanutlin 0.069 | alisertib -0.093 | [2] -0.12 | gefitinib 0.054 | [3] -0.068 | lapatinib 0.042 | pictilisib -0.052 | [4] -0.031 | crizotinib 0.059 | [5] -0.014 | [6] 0.145 | duvelisib 0.06 | gandotinib 0.045 | tozasertib -0.01 | [7] -0.019 | doramapimod -0.005 | ispinesib -0.027

RRAGC (UniProt Q9HB90)
UniProt Q9HB90, sequence (Q9HB90 whole entry, looked up): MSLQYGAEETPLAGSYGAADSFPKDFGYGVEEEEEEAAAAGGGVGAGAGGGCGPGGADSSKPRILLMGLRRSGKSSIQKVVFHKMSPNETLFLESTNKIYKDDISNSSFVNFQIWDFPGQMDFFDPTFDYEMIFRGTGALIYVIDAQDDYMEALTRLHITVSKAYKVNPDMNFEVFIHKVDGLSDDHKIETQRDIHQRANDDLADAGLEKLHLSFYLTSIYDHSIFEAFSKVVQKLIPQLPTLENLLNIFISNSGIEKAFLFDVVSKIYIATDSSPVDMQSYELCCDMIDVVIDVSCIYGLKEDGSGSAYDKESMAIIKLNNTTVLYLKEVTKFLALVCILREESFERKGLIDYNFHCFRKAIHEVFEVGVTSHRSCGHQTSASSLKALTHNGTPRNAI
inactive: [1] -0.028 | filanesib -0.095 | zotarolimus -0.009 | idasanutlin -0.065 | alisertib -0.003 | [2] 0.011 | gefitinib -0.01 | [3] 0.057 | lapatinib -0.01 | pictilisib 0.066 | [4] 0.016 | crizotinib -0.262 | [5] 0.008 | [6] -0.027 | duvelisib 0.053 | gandotinib 0 | tozasertib -0.061 | [7] -0.039 | doramapimod 0.019 | ispinesib -0.153

RNPEP (UniProt Q9H4A4)
UniProt Q9H4A4, sequence (Q9H4A4 whole entry, looked up): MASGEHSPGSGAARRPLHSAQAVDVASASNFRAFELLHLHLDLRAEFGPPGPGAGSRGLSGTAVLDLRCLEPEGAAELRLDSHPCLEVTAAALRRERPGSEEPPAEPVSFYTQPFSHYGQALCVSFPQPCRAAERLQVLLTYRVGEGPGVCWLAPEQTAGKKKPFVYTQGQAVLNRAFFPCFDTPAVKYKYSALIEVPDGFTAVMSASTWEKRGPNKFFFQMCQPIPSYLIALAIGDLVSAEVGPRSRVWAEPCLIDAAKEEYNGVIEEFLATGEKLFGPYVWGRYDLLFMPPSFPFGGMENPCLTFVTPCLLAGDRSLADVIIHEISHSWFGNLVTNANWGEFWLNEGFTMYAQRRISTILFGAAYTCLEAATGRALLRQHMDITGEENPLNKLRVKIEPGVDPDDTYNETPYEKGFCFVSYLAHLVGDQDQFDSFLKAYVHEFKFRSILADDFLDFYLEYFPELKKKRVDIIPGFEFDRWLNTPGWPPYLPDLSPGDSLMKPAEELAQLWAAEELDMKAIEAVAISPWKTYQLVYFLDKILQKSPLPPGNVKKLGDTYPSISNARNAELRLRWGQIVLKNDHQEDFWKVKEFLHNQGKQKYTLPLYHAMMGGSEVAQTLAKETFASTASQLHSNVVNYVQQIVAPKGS
inactive: [1] 0.008 | filanesib -0.083 | zotarolimus 0.044 | idasanutlin -0.02 | alisertib -0.018 | [2] -0.009 | gefitinib -0.023 | [3] 0 | lapatinib 0.043 | pictilisib 0.008 | [4] 0.037 | crizotinib -0.081 | [5] 0.081 | [6] -0.034 | duvelisib 0.039 | gandotinib -0.053 | tozasertib 0.018 | [7] 0.083 | doramapimod -0.031 | ispinesib -0.086
